JMJD2A Tudor inh – qHTS Assay for Inhibitors of JMJD2A-Tudor Domain. AlphaScreen JMJD2A-Tudor / H3K4me3 peptide binding. 390,000 compounds, 4.4% hits. Lysine-specific demethylase 4A (Homo sapiens), O75164. Potency, µM (top dose mostly 114 µM), actives largely listed as inhibitors; also: nearly all actives have a fitted effect of over 50% in size
G9a inh – qHTS Assay for Inhibitors of Histone Lysine Methyltransferase G9a; Histone-lysine N-methyltransferase EHMT2 (Homo sapiens), Q96KQ7; G9a H3K9 monomethylation, AlphaScreen, 2 h; Potency, µM (top dose mostly 102 µM), most hits filed as inhibitors; 350,000 compounds, 8.8% hits; AID 504332, 2011; also: nearly all actives have a fitted effect of over 75% in size
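Methyltransferase reactions run at room temperature for 2 h (20 nM enzyme, 500 nM biotin-H3K9 peptide, 20 uM SAM) after a 15 min compound preincubation; product detected by AlphaScreen beads and anti-H3K9me1 antibody.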
HP1b binding inh – HTS for Inhibitors of HP1-beta Chromodomain Interactions with Methylated Histone Tails. AlphaScreen HP1-beta / biotin-H3K9me3 peptide binding. Potency, µM (doses to about 114 µM), actives largely listed as inhibitors. 390,000 compounds, 0.56% hits. Chromobox protein homolog 1 (Homo sapiens), P83916; also: nearly all actives have a fitted effect of over 70% in size
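AlphaScreen: HP1-beta (50 nM) preformed 30 min with biotin-H3(1-18)K9me3 peptide (50 nM) in PBS pH 7.4, 0.01% Tween-20. Compound added for 30 min at RT, then streptavidin donor/nickel chelate acceptor beads (10 ug/mL) for 30 min.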
Sfp PPTase inh – qHTS Assay for Inhibitors of Bacillus subtilis Sfp phosphopantetheinyl transferase (PPTase); 4'-phosphopantetheinyl transferase ffp (Bacillus subtilis), Q9F4F7; Biochemical Sfp PPTase activity, qHTS; Potency, µM, hits mostly inhibitors; 310,000 compounds, 3.5% hits;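 also: the enzyme is Sfp with the accession as filed and its product quenches rhodamine fluorescence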
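Reaction rates are the 30-min fluorescence difference (ex 525, em 598 nm) in wells containing 15 nM Sfp, 5 uM rhodamine-CoA and 12.5 uM BHQ-2-YbbR at pH 7.6 with 10 mM MgCl2.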
PLK1 PBD inh – qHTS for Inhibitors of PLK1-PDB (polo-like kinase 1 - polo-box domain): Primary Screen | Serine/threonine-protein kinase PLK1 (Homo sapiens), P53350 | Potency, µM, hits mostly inhibitors | AID 720504, 2013 | 360,000 compounds, 2.8% hits | Plk1 PBD binding of FITC phosphopeptide, fluorescence polarization; also: series mostly up to about 57 µM; nearly all actives have a fitted effect of over 65% in size
Target sequence (P53350 whole entry, looked up, the tested form may be a part): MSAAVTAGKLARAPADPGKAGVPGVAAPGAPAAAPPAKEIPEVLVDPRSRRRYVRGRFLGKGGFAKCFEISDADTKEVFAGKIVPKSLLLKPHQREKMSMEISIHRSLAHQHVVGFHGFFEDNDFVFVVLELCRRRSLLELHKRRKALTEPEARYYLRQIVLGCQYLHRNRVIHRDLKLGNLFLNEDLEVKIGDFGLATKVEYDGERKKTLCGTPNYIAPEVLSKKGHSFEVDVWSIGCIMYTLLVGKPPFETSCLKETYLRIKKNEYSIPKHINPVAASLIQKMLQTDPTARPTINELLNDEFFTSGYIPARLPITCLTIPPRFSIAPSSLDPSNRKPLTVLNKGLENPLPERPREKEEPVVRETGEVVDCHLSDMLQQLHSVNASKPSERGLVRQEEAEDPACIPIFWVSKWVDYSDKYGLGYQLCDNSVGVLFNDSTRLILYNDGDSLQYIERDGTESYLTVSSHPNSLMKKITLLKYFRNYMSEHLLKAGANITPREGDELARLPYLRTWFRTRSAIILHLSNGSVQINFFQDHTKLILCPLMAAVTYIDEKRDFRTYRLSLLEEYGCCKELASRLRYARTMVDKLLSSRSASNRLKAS
BAZ2B inh – qHTS Assay for Inhibitors of BAZ2B. AID 504333, 2011. AlphaScreen BAZ2B-H3K14Ac peptide displacement. 360,000 compounds, 4.4% hits. Bromodomain adjacent to zinc finger domain protein 2B (Homo sapiens), Q9UIF8. Potency, µM (titrated, usually from 114 µM), actives largely listed as inhibitors; also: nearly all actives have a fitted effect of over 60% in size
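AlphaScreen displacement of biotin-H3(5-23)K14Ac peptide (50 nM final) from BAZ2B (50 nM final) in PBS pH 7.4, 0.01% Tween-20; complex preformed 30 min RT, then compounds (top 110 uM) 30 min RT, beads 20 min dark.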
Sfp PPTase conf – Confirmation qHTS Assay for Inhibitors of Bacillus subtilis Sfp phosphopantetheinyl transferase (PPTase); shares compounds with Sfp PPTase inh; Sfp PPTase enzymatic assay, qHTS titration; Potency, µM (top dose mostly 114 µM), usual class: inhibitors; 380 compounds, 79% hits; AID 2701, 2010
Sfp PPTase gel – Gel-Based Assay for Inhibitors of Bacillus subtilis Sfp phosphopantetheinyl transferase (PPTase); shares compounds with Sfp PPTase inh; purified Sfp, gel-based phosphopantetheinylation read-out; Potency, µM, usual class: inhibitors; 210 compounds, 20% hits;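 active = potency below 100 µM; inconclusive = dose-dependent response but potency above 100 µM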;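 also: potency is an IC50 for inhibitors of Sfp transfer activity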
A number is an active result; i = inactive; ? = inconclusive; nt = no result given; [ ] = remark or other dose. An excerpt weighted towards active compounds, which were near 12% of everything screened. Unless noted, calls follow the shape of the dose curve; as a rule, active = well fitted curve in the direction sought with a large enough effect; inconclusive = small, poorly fitted or top-dose-only effect, or another doubt; inactive = no such curve, though single readings can be large; an effect the other way counts as inactive or inconclusive.

SMILES	JMJD2A Tudor inh	G9a inh	HP1b binding inh	Sfp PPTase inh	PLK1 PBD inh	BAZ2B inh	Sfp PPTase conf	Sfp PPTase gel
CC(=O)c1ccc(OC(=O)CCc2nc3ccccc3s2)cc1	i	31.6µM	i	15.8µM	?	?	33.2µM	?
CCOC(=O)c1ccc(NC(=O)c2c(NC(=O)CCC(=O)O)sc3c2CCCCC3)cc1	i	32µM	?	11µM	27µM	i	12µM	i
Nc1c(C(=O)NC2CC2)sc2nc3c(c(-c4ccco4)c12)CC/C3=C/c1ccco1	7.08µM	3.16µM	14.1µM	5.01µM	?	i	8.35µM	nt
Cc1nc(-c2cc(-c3nc(-c4ccc(C(C)(C)C)cc4)no3)no2)cs1	i	i	i	39.8µM	i	i	14.8µM	i
CC(C)N(CCC(=O)c1ccc2ccccc2c1)Cc1ccccc1	50.1µM	1.68µM	i	3.98µM	3.36µM	i	14.8µM	?
Cc1ccc(-n2cc(CNCCN3CCOC3=O)c(-c3cccc(C)c3)n2)cc1	i	35.5µM	i	44.7µM	i	?	i	i
COc1cc(C2CC(=O)Nc3c2c(=O)n(C)c2ncnn32)cc(OC)c1OC (stereo unspecified)	i	i	i	nt	nt	i	nt	nt
Cc1cccc(C)c1NC(=O)CN(C)C(=O)CN1C(=O)NC2(CCCC2)C1=O	i	i	i	nt	i	i	nt	nt
Cn1c(=O)cc(SCC(=O)N2CCN(c3ccccc3F)CC2)c2ccc(Cl)cc21	i	?	i	nt	nt	nt	nt	nt
O=S(CCc1ccncc1)Cc1ccccc1 (stereo unspecified)	i	i	i	i	i	i	nt	nt
CC1(C(=O)NS(=O)(=O)c2ccc(C#N)cc2)CCN1C(=O)c1ccccc1CCc1ccccc1 (stereo unspecified)	nt	nt	nt	nt	i	nt	nt	nt
CC(C)(O)C#Cc1ccc(C(=O)N2CCCC(CNS(=O)(=O)c3cccs3)C2)o1 (stereo unspecified)	i	28.2µM	i	39.8µM	i	i	59.1µM	nt
Cc1c(Cl)cccc1NC(CC(=O)c1ccccc1)C(=O)O (stereo unspecified)	i	?	i	7.9µM	i	i	11µM	i
O=C(COC(=O)c1cncc(Br)c1)NCc1ccco1	i	i[0.0925 µM]	i	12.6µM	?	31.6µM	46.9µM	i
COCCN(C(=O)COC(=O)c1cccc2ccccc12)c1c(N)n(Cc2ccccc2)c(=O)[nH]c1=O	i	nt	i	i	i	i	nt	nt
COc1ccc(C(=O)C2CCCN(C(=O)CCc3scnc3C)C2)c(C)c1 (stereo unspecified)	i	nt	i	13µM	i	i	i	nt
CC1CC(=Cc2ccc([N+](=O)[O-])cc2)C(=O)O1 (stereo unspecified)	i	nt	i	nt	i	nt	nt	nt
Cc1cc(C)c[n+](-c2nc3ccccc3nc2C(=C=[N-])C#N)c1	i	i	i	i	i	i	nt	nt
COC(=O)c1cc(F)c(S(=O)(=O)N2CCN(S(=O)(=O)c3ccc4c(c3)OCCO4)CC2)cc1F	i	nt	nt	nt	nt	nt	nt	nt
Cc1nc2sc3c(c2c(=O)o1)CCC3	i	?	i	16µM	i	i	?	?
COc1cc2nc(Nc3cccc(C)c3)nc(N)c2cc1OC	i	i	i	nt	nt	i	nt	nt
Cc1cccc(N2CCC(N3CCN(C4CCCCC4)C(CCO)C3)CC2)c1C (stereo unspecified)	i	15.8µM	i	10µM	i	44.7µM	i	i
CN(C)C(=O)c1ccc(-c2cncnc2NCc2cccnc2)cc1	nt	i[0.501 µM]	nt	i	nt	nt	nt	nt

Source: PubChem BioAssay
